Screen size: about 350,000 compounds; about 220 (0.063%) were called active. About 4% were inconclusive and are not listed. Shown is part of a subset that was picked to be rich in actives. Unmarked numbers belong to inactive results. The call rests on the fitted dose curve; in most records, active means well fitted activation curve with a large enough effect; inconclusive means small, poorly fitted or top-dose-only effect; inactive means no such curve, though single readings can be large or run the other way.
Potency means the concentration at half of the fitted maximal effect.

A short description of this assay: qHTS for Activators of Integrin-Mediated Alleviation for Muscular Dystrophy. Further: nearly all actives have a fitted effect of over 60% in size.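 On activation: 100% = response of the positive control SU9516.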 The following applies: alpha7betagal myoblasts, beta-gal FDG fluorescence, 48 h; series mostly up to 38.3 µM; activation: at the top concentration. The source says: Integrins are a diverse family of transmembrane cell surface receptors that mediate interactions between cells and the extracellular matrix. These heterodimeric proteins are composed of alpha and beta subunits and the a7b1 interacts with laminin in the extracellular matrix and actin of the cell cytoskeleton. Both chains contribute to ligand binding, but the alpha chain mediates the specificity of the interaction. The alpha7beta1 integrin is a major laminin receptor in skeletal, cardiac and vascular smooth muscle. Mutations in the alpha7 integrin gene are responsible for muscular dystrophy in both humans and mice. The alpha7beta1 integrin is also a major modifier of muscle disease progression in various muscle diseases including Duchenne muscular dystrophy, Fukuyama muscular dystrophy and merosin deficient congenital muscular dystrophy type 1A. […] Transcriptional regulation of the alpha7 integrin gene is poorly understood and probably involves multiple transcription factors. The goal of identifying small molecules that enhance alpha7 integrin expression is two-fold: firstly, such molecules would help us gain insight into the complex transcriptional control of alpha7 integrin. It is known that alpha7 integrin expression is tightly controlled during various stages of development, disease and in response to external stimuli. The second goal of the project is to translate the above finding into a therapeutic strategy for muscular dystrophy. […] Thus this project aims to discover small molecule probes that would not only help in gaining a better understanding of the complex regulatory mechanism of alpha7 integrin expression, but also lead to development of pharmacological agents to fight muscular dystrophy. NIH Chemical Genomics Center [NCGC] NIH Molecular Libraries Probe Centers Network [MLPCN] MLPCN Grant: NS058429 Assay Submitter (PI): Dean Burkin, University of Nevada School of Medicine
A total of 250 alpha7betagal+/- myoblasts at passage 13 were dispensed using a mulitdrop from Thermo into black low base tissue culture treated microclear aurora plates in 6 ul media containing DMEM without phenol, 5% FBS, 1x GluMax and 1x Penicillin/Streptomycin. The plates were incubated 16-24 hr at 37C, 5% CO2, 95% humidity covered with low evaporation stainless steel lids from Kalypsys. Compounds were then dispensed using a Kalypsys pintool to deliver 23 nl/well compounds in DMSO (diluted into 6 uL resulting in a 1:260 dilution of compound). The control compound used was the cdk2 inhibitor SU9516 from Tocirs (found in the initial LOPAC screen). The plates were incubated for 48 hours at 37C, 5% CO2, 95% humidity using the same stainless steel lids. After incubation with compound, 5 ul of the media was aspirated using the Kalypsys washer/dispenser and 3 ul of the Mammalian Protein Extraction Reagent (MPER) lysis buffer (Thermo Fisher) was added. The plates were spun at 2000 rpms to remove bubbles and an initial capture was acquired on the Viewlux (Perkin Elmer) with exciation at 480 nm and emission at 540 nm for 25 seconds to omit any auto fluorescent compounds. The plates were then incubated for 10 minutes at room temperature. […] The plates were again read on the Viewlux with exciation at 480 nm and emission at 540 nm for 25 seconds.
On to `O=Cc1cn(Cc2ccc(F)cc2Cl)c2ccccc12`, for which the Potency was 15.8 µM (active). For the compound `O=c1[nH]c(=S)[nH]c(O)c1/C=C1\C=Nc2ccccc21`, the “activation” value was -56.5%. Same read-out and setting: the figure for `CCOC(=O)c1cccc(C2=C(CNC(=O)c3ccncc3)[C@H]3CC[C@@H](C2)N3Cc2ccccc2)c1` is -46%; for `Cc1ccc(Oc2cnn(-c3ccccc3)c(=O)c2Br)cc1` it is -47.1%.

`CC(=O)c1ccc(S(=O)(=O)N2CCN(c3nc4c(C)c(C)ccc4cc3C#N)CC2)cc1`: the “activation” value was -42%.

Values taken from PubChem BioAssay AID624291 (National Center for Advancing Translational Sciences (NCATS), 2012).
